Sfp PPTase inh – blocks B. subtilis Sfp PPTase activity; Q9F4F7; Biochemical Sfp PPTase activity, qHTS; Potency, µM, most hits filed as inhibitors; 310,000 compounds, 3.5% hits; AID 1490;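 also: the enzyme is Sfp with the accession as filed and its product quenches rhodamine fluorescence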
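Reaction rates are the 30-min fluorescence difference (ex 525, em 598 nm) in wells containing 15 nM Sfp, 5 uM rhodamine-CoA and 12.5 uM BHQ-2-YbbR at pH 7.6 with 10 mM MgCl2.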
BAZ2B inh – inhibitors of human BAZ2B bromodomain | AlphaScreen BAZ2B-H3K14Ac peptide displacement | Q9UIF8 | Potency, µM (highest dose often 114 µM), actives largely listed as inhibitors | 360,000 compounds, 4.4% hits | AID 504333; also: nearly all actives have a fitted effect of over 60% in size
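BAZ2B 50 nM plus b-H3(5-23)K14Ac 50 nM, PBS pH 7.4/0.01% Tween-20, 30 min RT; compound added (max 110 uM), 30 min RT; streptavidin donor/Ni-chelate acceptor beads 10 ug/mL final, 20 min dark; AlphaScreen read.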
G9a inh – blocks human histone lysine methyltransferase G9a; Q96KQ7; G9a H3K9 monomethylation, AlphaScreen, 2 h; Potency, µM (titrated, usually from 102 µM), usual class: inhibitors; 350,000 compounds, 8.8% hits; AID 504332; also: nearly all actives have a fitted effect of over 75% in size
Target sequence (Q96KQ7 913-1193 limits assumed): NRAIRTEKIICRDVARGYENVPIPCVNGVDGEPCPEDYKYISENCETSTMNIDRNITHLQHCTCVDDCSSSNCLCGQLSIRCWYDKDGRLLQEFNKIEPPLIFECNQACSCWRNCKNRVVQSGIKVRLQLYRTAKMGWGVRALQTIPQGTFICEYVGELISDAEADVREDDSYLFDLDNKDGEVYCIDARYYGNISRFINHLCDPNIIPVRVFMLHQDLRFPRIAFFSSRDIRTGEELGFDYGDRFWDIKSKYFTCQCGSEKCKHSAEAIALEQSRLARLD
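AlphaScreen read-out: biotin-H3K9 peptide (500 nM) methylation by 20 nM enzyme with 20 uM SAM, 2 h at room temperature after 15 min compound preincubation; anti-monomethyl H3K9 antibody plus donor/acceptor beads, 10 min dark.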
JMJD2A Tudor inh – JMJD2A Tudor domain (human) inhibition | AlphaScreen JMJD2A-Tudor / H3K4me3 peptide binding | Potency, µM (highest dose often 114 µM), actives largely listed as inhibitors | 390,000 compounds, 4.4% hits | AID 504339; also: nearly all actives have a fitted effect of over 50% in size
HP1b binding inh – blocks HP1-beta chromodomain binding to methylated histone tails; AlphaScreen HP1-beta / biotin-H3K9me3 peptide binding; Potency, µM (highest dose often 114 µM), hits mostly inhibitors; 390,000 compounds, 0.56% hits; also: nearly all actives have a fitted effect of over 70% in size
Target sequence (P83916 whole entry, looked up): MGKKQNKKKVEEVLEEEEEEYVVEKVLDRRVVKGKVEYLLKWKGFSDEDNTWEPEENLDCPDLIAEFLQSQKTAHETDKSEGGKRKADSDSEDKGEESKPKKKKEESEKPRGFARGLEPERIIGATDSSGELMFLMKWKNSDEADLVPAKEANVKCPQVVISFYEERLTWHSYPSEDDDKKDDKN
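AlphaScreen: HP1-beta (50 nM) preformed 30 min with biotin-H3(1-18)K9me3 peptide (50 nM) in PBS pH 7.4, 0.01% Tween-20. Compound added for 30 min at RT, then streptavidin donor/nickel chelate acceptor beads (10 ug/mL) for 30 min.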
Numbers stand for hits; i = inactive; ? = inconclusive; nt = not tested or not shown; ! = repeats disagree; [ ] = another dose, or the depositor's remark. This is a sample that favours compounds with a hit; in the whole collection about 12% have one here. Calls follow the shape of the dose curve; as a rule, active = well fitted curve in the direction sought with a large enough effect; inconclusive = small, poorly fitted or top-dose-only effect, or another doubt; inactive = no such curve, though single readings can be large; an effect the other way counts as inactive or inconclusive.

SMILES | Sfp PPTase inh | BAZ2B inh | G9a inh | JMJD2A Tudor inh | HP1b binding inh
O=C(NCCCN1CCCC1=O)c1cc2ccccc2o1 | nt | i | i | i | i
COc1cc(C2/C(=C(/O)c3ccc(OCC(C)C)cc3)C(=O)C(=O)N2CCN(C)C)ccc1O (stereo not given) | i | i | 25µM | i | i
O=C(O)/C=C/C(=O)Nc1ccc(Cl)c(C(=O)O)c1 | i | ? | ? | i | i
COC(=O)c1c(NC(=S)Nc2ccc(CC(=O)O)cc2)sc(C)c1C | i | i | 8.9µM | i | i
Cc1cc(Br)cc(/C=N/NC(=O)c2ccc3c(c2)OCO3)c1O | i | ? | nt | i | i
Cc1cc(SCC(=O)OCC(=O)NCc2ccc3c(c2)OCO3)c(C)cc1Br | i | i | i | i | i
Cn1c(CCNC(=O)OC(C)(C)C)n[nH]c1=S | i | i | ? | 39.8µM | i
O=c1[nH]c2cc3c(cc2cc1CN(Cc1cccnc1)C(=S)NCc1ccco1)OCCO3 | 5µM | i | 40µM | i | i
O=C(CCN1C(=O)/C(=C/c2ccc(F)cc2)SC1=S)NCCc1cnc[nH]1 | i | 18µM | 28µM | ? | i
COc1cccc(-c2cc(=O)c3cc(NC(=O)c4cccnc4)ccc3[nH]2)c1 | i | nt | ? | nt | nt
COc1cccc(OC)c1C(=O)NC(C)c1ccccc1 (stereo not given) | i | i | i | i | i
CCOC(=O)N1CCC(=NNS(=O)(=O)c2cccc([N+](=O)[O-])c2)CC1 | 56µM | i | ? | i | i
Cc1cc(C(=O)NP(=O)(N2CCOCC2)N2CCOCC2)c(C)n1-c1ccc(N(C)C)cc1 | i | ? | 22µM | ? | i
COc1cc(CC(=O)Nc2cc(S(C)(=O)=O)ccc2Cl)cc(OC)c1OC | i | i | i | i | i
CCc1ccc(C(=O)c2cn(CC(=O)Nc3cccc(OC)c3)c3ccc(OC)cc3c2=O)cc1 | nt | 50µM | 10µM | 11µM | i
O=C(NC1CC(=O)N(c2cccc(F)c2)C1)C(c1ccccc1)c1ccccc1 (stereo not given) | nt | i | i | i | i
Cc1ccc(N=C2NC(=O)/C(=C\c3cccs3)S2)cc1C | i | i | 2.8µM | ? | i
COc1ccc2cc(C3CC(c4ccco4)=NN3C(=O)CCC(=O)O)c(Cl)nc2c1 (stereo not given) | 50.1µM | i | ? | i | i
O=c1ccc(N=Nc2ccccc2)ccc1O | i | 11µM | 45µM | 50µM | ?
COc1ccc(-c2ccc(=O)n(CC(=O)Nc3ccc(C)cc3C)n2)cc1 | nt | i | i | i | i
O=C(Oc1ccc(C(=S)N2CCOCC2)cc1)c1ccc(Br)cc1 | i | i | i | i | i
CCCn1c(=O)c2ccccc2n2c(SCc3cc(=O)oc4ccc5ccccc5c34)nnc12 | i | i | ? | ? | i
COc1ccc(OCCN2CCN(C(=O)c3ccc(OC(F)F)c(OC)c3)CC2)cc1 | i | i | i | i | i
Cc1cccc(OCCCCCn2ccnc2)c1 | i | 50µM | 32µM | 3.2µM | ?
Cc1cc(NC(=O)CN(C)CCOc2ccccc2)ccc1Br | i | 35µM | i | 0.79µM | ?
SMILES | Sfp PPTase inh | BAZ2B inh | G9a inh | JMJD2A Tudor inh | HP1b binding inh
Cn1c(/C=C/c2ccc(Cl)cc2)c([N+](=O)[O-])c(=O)n(C)c1=O | i | i | i | i | i
O=C(O)c1ccc(-n2c(-c3cc(-c4ccco4)[nH]n3)n[nH]c2=S)cc1 | 44.7µM | 44.7µM | i[0.501 µM] | 20µM | i
CCOc1cc(C=NN=C2c3ccccc3-c3ccccc32)ccc1O | nt | nt | nt | 25µM | 50µM
CC(=O)c1c(C)[nH]c(C(=O)Nc2cccc(S(=O)(=O)N3CCCCC3)c2)c1C | nt | ? | i[12.7 µM] | i | i
CN1CCC(=O)N(CCOc2ccccc2)CC1 | i | ? | 28µM | ? | i
CC(C)C(=O)c1cc2c(cc1NC(=O)Nc1cccc3ccccc13)OCCO2 | i | i | i | nt | nt
C=C(C)CNC(=S)Nc1cccc2cnccc12 | i | i | i | i | i
CCOc1cccc(C2C=C(c3ccc4c(c3)OCO4)NC(c3ccc(F)cc3)N2)c1O (stereo not given) | nt | nt | nt | ? | i
NC(=O)COc1ccc(C2c3c(oc4ccccc4c3=O)C(=O)N2CC2CCCO2)cc1 (stereo not given) | i | i | i | i | i
Oc1ccc(-c2cn3ccccc3n2)cc1O | ? | 79.4µM | 2µM | 25.1µM | ?
S=c1[nH]nc(-c2ccncc2)n1/N=C/C=C/c1ccccc1 | i | i | ? | 4.5µM | ?
CC(C)(C)c1ccc(/C=C/C(=O)Nc2ccncc2)cc1 | i | i | i | i | i
Cn1c(=O)c2c(nc(NN=C3CCCCC3)n2C)n(C)c1=O | i | nt | 50µM | i | ?
CN(C)CCN(Cc1ccccc1)c1ccccn1 | i | i | i | i | i
CCN1CN(CCc2ccccc2)CNC1=S | i | i | i | i | i
O=C(c1ccc(-c2ccccc2)cc1)c1ccc([N+](=O)[O-])cc1 | i | i | 56µM | nt | nt
Cc1cc(C)cc(NC(=S)NCc2cccn2C)c1 | i | 50µM | i | ? | i
NC(C(=O)O)c1nn[nH]n1 (stereo not given) | i | nt | nt | 10µM | i
CC(NC(=O)CSc1n[nH]c(=O)n1C1CC1)C12CC3CC(CC(C3)C1)C2 (stereo not given) | i | i | i[12.7 µM] | i | i
c1ccc(Cn2nnc3c(NCc4ccc5c(c4)OCO5)ncnc32)cc1 | i | i | nt | i | i
COc1ccc(-n2c(SCC(=O)Nc3cccc(S(N)(=O)=O)c3)nc3ccccc3c2=O)cc1OC | i | i | i | i | i
COc1ccccc1C1C(C(=O)c2cc3ccccc3o2)=C(O)C(=O)N1CCN1CCOCC1 (stereo not given) | i | ? | 8.9µM | 89µM | i
O=C(CN1CCN(c2cccc(C(F)(F)F)c2)CC1)NCc1ccccc1 | i | i | nt | i | i
Cc1cccc(OCCCC(=O)O)c1C | i | i | i | i | i
CCc1ccc2oc(=O)cc(CN3CCN(c4ccc(F)cc4)CC3)c2c1 | i | i | 50.1µM | i | i
Cc1ccc(NC(=O)CN2C(=O)COc3ccc(S(=O)(=O)N4CCOCC4)cc32)cc1F | i | i | i | i | i
O=C1CCCN1CCCNC(=S)Nc1ccc(Nc2ccccc2)cc1 | 56µM | ? | nt | i | i
COc1ccc(CCNC(=O)c2nnn(CC(=O)Nc3ccccc3)c2N)cc1OC | i | ? | i[0.0925 µM] | ? | i

Bioassay records deposited in PubChem by National Center for Advancing Translational Sciences (NCATS).
